# Substitutions are numbered along the chain they refer to. The full ranking holds about 24,000 sequences; the median of “enrichment r” is about 0.99, and the highest 2% start at about 3.7. This is one part of a sample in which the highest values are shown more often than they occur.
# B1: chrX:71549762:71549763:+_ENSMUSG00000019087_ENSMUST00000019231|mus_mus|mus_mus_mus_hu_False|28_88 (ssRNA)
# RNA: GGGAGUUCUACAGUCCGACGAUCAAACCCGUGUACUUCUUAUUGUUACAUCACCCCCACCAGAAAACGAUAACGACAGCCAAGCAGGACAGACAGUUAAGUAGUACUUCCACACCUCCAAACUCAGGGAGCCCUAUAACCUUACAACAGAGGAUUGAGCAUCA
# B2: 32740819_32743422_11525_CDS_ENSG00000115760_ENST00000421745|human|control|control (ssRNA)
# RNA: GGGAGUUCUACAGUCCGACGAUCCAGCAUCAACUGUAAAAAUAAUCUUCGUAUAAACCCUGAAAUGUUCCCAGAUGUUGGAAGGUUCCCUCUUUGAGGAGAUGUCUGAAAUAGUUCACAAAGAACCUGUGCCAUCAGCUUUUGCAACAGAGGAUUGAGCAUCA
# B3: 112506700_112506820_3235_3pUTR_ENSMUSG00000032727_ENSMUST00000109272|mouse|control|control (ssRNA)
# RNA: GGGAGUUCUACAGUCCGACGAUCAAUAAAUACCCUCCCGUCCAGUCACUAGGACCACUACCUCCUACCUACUCUUCAGCACGACCUUGAAGCGACUCACACUUAUAAACAGCAACACAACUAGGAAAAUAAAAAAAAAAAUCACAACAGAGGAUUGAGCAUCA
# B4: chrX:71549762:71549763:+_ENSMUSG00000019087_ENSMUST00000019231|mus_mus|mus_mus_mus_hu_False|28_98 (ssRNA)
# RNA: GGGAGUUCUACAGUCCGACGAUCAAACCCGUGUACUCACUCUUAACAGCACAACAUCACCAGAAAACGAUAACGACAGCCAAGCAGGACAGACAGUUAAGUAGUACUUCCACACCUCCAAACUCAGGGAGCCCUAUAACCUUACAACAGAGGAUUGAGCAUCA
# B5: chr2:140009677:140009678:+_ENSMUSG00000027384_ENSMUST00000044825|mus_mus|FALSE|FALSE (ssRNA)
# RNA: GGGAGUUCUACAGUCCGACGAUCGCUGCUAACCACCAGGUCAAACGUGUUUUCUUGGAAGGGAAGGAAUUCUUCAUCAGCUAAAAUAUUCACAGUAGGAAUAUCUGUUUCUAAAGAAUUUUUCAAAGCAUGCUCUGCAAUGUCCAACAGAGGAUUGAGCAUCA
# B6: chr1:32661602:32661603:+_ENSG00000084652_ENST00000373610|hu_hu|FALSE|FALSE (ssRNA)
# RNA: GGGAGUUCUACAGUCCGACGAUCCAGCAUCCCUCUUCCUUGGAAGGUCCUCAAUACAAACACUGUCAUGUGCAAAAAAAAAAGAAAAAGAAAAAAAAAAAAAAAGAAAAAGAAAUAAAGAAAAAAACACCUUCAGAAAUAAUCCAACAGAGGAUUGAGCAUCA
# B7: chr3:41266445:41266446:+_ENSG00000168036_ENST00000349496|perfect_dup|FALSE|FALSE (ssRNA)
# RNA: GGGAGUUCUACAGUCCGACGAUCCAUAGCAGCUCGUACCCUCUGAGCUCGAGUCAUUGCAUACUGUCCAUCAAUAUCAGCUACUUGUUCUUGAGUGAAGGACUGAGAAAAUCCCUGUUCCCACUCAUACAGGACUUGGGAGGUCAACAGAGGAUUGAGCAUCA
# B8: chrX:140365796:140365797:-_ENSMUSG00000031285_ENSMUST00000033642|mus_mus|mus_mus_mus_hu_False|28_108 (ssRNA)
# RNA: GGGAGUUCUACAGUCCGACGAUCCUUCUCAUUACUUAGUGCCUGCAAGGUUCUGGUUCGGUAGAAGCUACAGUGGGCGCUGUGAGUGGGGCUAGGCAACCCAUUCAUCCGUGACCCUCGCAUGUUCCUGGAUGUCUUAUCUCUCAACAGAGGAUUGAGCAUCA
# B9: chr9:95013113:95013114:-_ENSG00000196305_ENST00000443024|hu_hu|hu_hu_hu_mus_False|68_98 (ssRNA)
# RNA: GGGAGUUCUACAGUCCGACGAUCCUCAGUCAGAAAGGGUGUGUAGGGGGCCAUCAGUCUGCACAGAGAAAGCAGAACACUGAACAGUGUCUCCAGAGCCAUGACACAGUCUUCCACCCCACUCUCACCCUUUAACCUCCUCCUCAACAGAGGAUUGAGCAUCA
# B10: 176631152_176631272_1200_CDS_ENSG00000165671_ENST00000439151|human|control|control (ssRNA)
# RNA: GGGAGUUCUACAGUCCGACGAUCUUUCUGUUUCCCUCUUCUCCUAAGGACAGGUAGCUCUUCGAAUUGAUGUCUGCCUUCAAACAUGACGAUUGCUUUUCCAGCCACCCAGGCUCUCUCAGAAGGAUCUCCAAAAGCCUCCACCAACAGAGGAUUGAGCAUCA
# B11: chr2:42509997:42509998:+_ENSG00000143924_ENST00000318522|hu_mus|hu_hu_hu_mus_True|38_108 (ssRNA)
# RNA: GGGAGUUCUACAGUCCGACGAUCUCGCUGAGUUCUCUCCUCAUAAUUAAACAGGACUACCACUGAGGCGAUAAAAUAAACUAUCUCCCCUGUGGGAAGAAGGUAAACAUUCGCUCUACAGUCCUUUCCUCGAUAACCGUAUACCAACAGAGGAUUGAGCAUCA
# B12: chr5:72798899:72798900:+_ENSG00000145741_ENST00000335895|hu_mus|motif|central (ssRNA)
# RNA: GGGAGUUCUACAGUCCGACGAUCGGGUGCUUUUCCAUCCACAGAUUGUUUGGGCAGAGCUUCAGCCAGUCUCCUUAAACGGGUCAGGCUGUCUGCACCAAGCUGGUUGAGGAUGCUGGGAAGCAUUUCUGUCAGCUGCUUUGUCAACAGAGGAUUGAGCAUCA
# B13: 160239608_160243617_1107_3pUTR_ENSG00000186432_ENST00000334256|human|control|control (ssRNA)
# RNA: GGGAGUUCUACAGUCCGACGAUCAGGAACUAUUCCAGAGUCUAUUACCAUCUGUAUUUGUUCAUUGCCAGCAUCAGUAAGGUAAGAGAGGGCCCAGACUGUGUCUACCAGUAUAUUUACAUCUGUGUGAUGAAUUAAAACACACAACAGAGGAUUGAGCAUCA
# B14: chrX:71099370:71099371:-_ENSMUSG00000031391_ENSMUST00000102871|mus_hu|FALSE|FALSE (ssRNA)
# RNA: GGGAGUUCUACAGUCCGACGAUCUUUAUUUUUCCUGGGAUGGGUUCAUCAAAGCUAAUUGCUAUCAAUCCUAGAAACCACCUAGGGACUCAGACAUCUGCCUACACACUAGUGGCGUAAAGGGAAGGACAGGGGUACAAACUUCAACAGAGGAUUGAGCAUCA
# B15: chr8:29927545:29927546:-_ENSG00000133872_ENST00000521265|hu_mus|FALSE|FALSE (ssRNA)
# RNA: GGGAGUUCUACAGUCCGACGAUCAGAGGACUCGUAGCCUUCACAGCUCACCACAGUUUUGCCAAAUUUGUAUGCAAUAUCCAAGUCGGUCUUACAUUCCCACUGUACAUCGUAGCCAUCCCAGCCUUUGUUCUGGCACUGUAUCAACAGAGGAUUGAGCAUCA
# B16: chr1:225611761:225611762:-_ENSG00000143815_ENST00000272163|hu_mus|hu_hu_hu_mus_True|38_48 (ssRNA)
# RNA: GGGAGUUCUACAGUCCGACGAUCCCAGGCCAUCGGCCUCUGACCACUUCACCCUCAACAAACUUCCUACUUGGCAUUUUCUAAAAUUAACCUGCGCCAGGUUCCGGGGGAACUCCAGCCACUCCAGGACAGUCACCAGCAGCCCAACAGAGGAUUGAGCAUCA
# B17: chr7:26237324:26237325:-_ENSG00000122566_ENST00000356674|hu_mus|FALSE|FALSE (ssRNA)
# RNA: GGGAGUUCUACAGUCCGACGAUCCUCAUAGUAGUUUCUCAAACUUUCUUCUGUGGUUUCAAAGCUUAAGCCACCAAUAAAGAGCUUUCGGAACUGUUCCUUUUCUCUCUUUUUCCUCUCCAAAGGAACAGUUUCUAAAGUUUUCAACAGAGGAUUGAGCAUCA
# B18: chr7:135832672:135832673:+_ENSMUSG00000042105_ENSMUST00000118605|mus_mus|FALSE|FALSE (ssRNA)
# RNA: GGGAGUUCUACAGUCCGACGAUCCACGCCAAAAAUUCCAUCACGACACAAUUUUUACACACACACCAAAAAACAAAAAAAACAAAAAAAAAAAAAAAAAACCCAAAAAACAAAAAACCCUACAGUGUCACUUCCAUCCUGCCUCAACAGAGGAUUGAGCAUCA
# B19: chr14:63839279:63839280:-_ENSG00000154001_ENST00000337537|hu_hu|FALSE|FALSE (ssRNA)
# RNA: GGGAGUUCUACAGUCCGACGAUCUUAAAAGGAAAAAAGGAAAACAAGGAAAAAAAACCACCCCAAACCCCAAAAAACUCUAAACACUUAAAAAUGCCAAUAACAUCCAUACAUCCCUUUCCCAUCCCACCCUCAUCCCCACAACAACAGAGGAUUGAGCAUCA
# B20: chr1:66486067:66486068:+_ENSMUSG00000015222_ENSMUST00000077355|mus_hu|FALSE|FALSE (ssRNA)
# RNA: GGGAGUUCUACAGUCCGACGAUCUUAUCCAGGUCCCAAAUGUUAAUAACUUAAUUGAAUCUUUCUUCCCAUUUAUACAAAAUAACACUUUAAAAAAACUUAUUUCUUACAUGCUCUUCCCUUCCUGCAAUCAGACUCCUUGGUCAACAGAGGAUUGAGCAUCA
# B21: chr3:151883435:151883436:+_ENSMUSG00000028034_ENSMUST00000166984|mus_mus|motif|central (ssRNA)
# RNA: GGGAGUUCUACAGUCCGACGAUCCAUUUCUCCAUUUCUUCCUAUUACAAUGCCAACAGCAAAUCUUGGAAUUGGGACAUCGGUCCCUUCAUUGCCUCCUAUUCUUGAGCCAUACUCAUUCCGCACUUCUCUGAAACCACCUUGCAACAGAGGAUUGAGCAUCA
# B22: chr14:63839279:63839280:-_ENSG00000154001_ENST00000337537|hu_hu|motif|central (ssRNA)
# RNA: B19 RNA with U80G, A81G
# B23: chr15:98568902:98568903:-_ENSMUSG00000051853_ENSMUST00000053183|mus_hu|FALSE|FALSE (ssRNA)
# RNA: GGGAGUUCUACAGUCCGACGAUCGGCCAGGGAAAUGAAUACAUUUUUAAAUGAAAUAGAACCUCCAACACCCCCCCCACAACCACCACACACAAACACACCCACACCCAUAUACACACACACUCACACACACACACAGGCCUACAACAGAGGAUUGAGCAUCA
# B24: chr1:225611761:225611762:-_ENSG00000143815_ENST00000272163|hu_mus|hu_hu_hu_mus_True|38_98 (ssRNA)
# RNA: B16 RNA with G41U, A89G, C90U, C94G, G95C
# Target: T1, UNK ZnF1-3 (human, UniProt Q9C0B0 31-174)
# T1 sequence: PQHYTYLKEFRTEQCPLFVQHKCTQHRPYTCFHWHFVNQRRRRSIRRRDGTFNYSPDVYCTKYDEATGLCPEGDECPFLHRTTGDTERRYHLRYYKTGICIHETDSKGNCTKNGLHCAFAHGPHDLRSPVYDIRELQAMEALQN
# Test: nsRBNS (natural sequence RNA bind-n-seq); RBNS binding buffer (assumed for nsRBNS): 25 mM Tris pH 7.5, 150 mM KCl, 3 mM MgCl2, 0.01% Triton X-100, 500 ug/ml BSA, 20 U/ml SUPERase-In, 4 C; UNK is unkempt and MSI1 is Musashi-1; names of the RNAs are library labels; protein concentration not given here; high values mean tight binding
row,Binder,binding signal [enrichment R]
1,B1,1.85
2,B2,1.97
3,B3,4.38
4,B4,1.72
5,B5,1.19
6,B6,4.33
7,B7,0.798
8,B8,0.752
9,B9,0.959
10,B10,0.923
11,B11,1.03
12,B12,0.508
13,B13,1.37
14,B14,0.995
15,B15,0.8
16,B16,1.33
17,B17,0.272
18,B18,11.5
19,B19,4.18
20,B20,1.42
21,B21,0.909
22,B22,3.96
23,B23,3.59
24,B24,1.5

# Reference: article PMC12136788
